The values below come from PubChem BioAssay (NCATS).

For test [1], the target named is Lysosomal acid glucosylceramidase (Homo sapiens) (UniProt P04062). Nature of the test: Glucocerebrosidase-p2 (AID 348; in the data active = potency below about 10 µM; also: potency is read from the fitted curve at half-maximal effect). As to conditions: purified GBA, blue fluorogenic substrate, 40 min. In outline: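 Compounds titrated from 0.6 nM upwards against 0.2 nM enzyme in pH 5.9 citric acid/KH2PO4, taurocholate, tween-20; blue fluorogenic substrate 80 uM, 40 min room temperature, stopped and read Ex 365/Em 440 for AC50.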

Test [2] has as its target Cytochrome P450 1A2 (Homo sapiens) (UniProt P05177). Nature of the test: p450-cyp1a2 (AID 410; calls by dose curve; also: potency is read from the fitted curve at half-maximal effect;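 as to activity change, negative = inhibition: -100% = full effect of reference inhibitor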). In outline: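 20nM CYP1A2 with 100uM Luciferin-ME (at Km) in 100mM KPO4; compound preincubated 10 min, NADPH regeneration added, 60 min at room temperature. Luciferin quantified by luminescence after detection reagent; normalized to 57 uM furafylline.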
Test [3] can be described thus: NFAT Signaling Pathway (AID 444; active = well fitted curve in either direction with a large enough effect, not every such curve was filed as active;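 also: carbachol stimulus at about its EC50 of 1 µM final; % is scaled to controls: 0 for no effect and ±100 for the full control effect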). As to conditions: Jurkat NFAT-bla M1, carbachol, beta-lactamase ratio, 5 h; at 7.69 µM (top of the series) unless noted. In outline: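 Jurkat cells with NFAT-driven β-lactamase reporter and co-expressed M1 receptor, stimulated with carbachol (final 1 uM, ~EC50), compound titration, 5 h at 37 °C. CCF4 loaded 1 h at RT; 460/530 nm ratio gave %activity and AC50.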

A short description of test [4]: Stat Signaling Pathway (AID 446; active = well fitted curve in either direction with a large enough effect, not every such curve was filed as active;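 also: ME-180 cervical cancer cells given 40 pM IL-6 alongside compound; SIE-controlled beta-lactamase reporter measured as 460/530 nm FRET emission ratio; % is scaled to controls: 0 for no effect and ±100 for the full control effect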). As to conditions: ME-180 SIE beta-lactamase reporter, IL-6 stimulated, 5 h. In short, it runs like this: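 IL-6/STAT signaling read in ME-180 cells via an SIE beta-lactamase reporter. Stimulus was 40 pM IL-6 (its AC50) for 5 hrs, so both activation and inhibition register.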
The target of test [5] is Glucocorticoid receptor (Homo sapiens) (UniProt P04150). Nature of the test: GR-GFP Redistribution (AID 450;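 active = compounds whose dose series gives a full or clear partial fitted curve of increased nuclear translocation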; also: potency is read from the fitted curve at half-maximal effect). Particulars: U2OS GR-GFP nuclear translocation, laser cytometry, 2 h.
Glucocorticoid receptor (Homo sapiens), sequence (P04150 whole entry, looked up): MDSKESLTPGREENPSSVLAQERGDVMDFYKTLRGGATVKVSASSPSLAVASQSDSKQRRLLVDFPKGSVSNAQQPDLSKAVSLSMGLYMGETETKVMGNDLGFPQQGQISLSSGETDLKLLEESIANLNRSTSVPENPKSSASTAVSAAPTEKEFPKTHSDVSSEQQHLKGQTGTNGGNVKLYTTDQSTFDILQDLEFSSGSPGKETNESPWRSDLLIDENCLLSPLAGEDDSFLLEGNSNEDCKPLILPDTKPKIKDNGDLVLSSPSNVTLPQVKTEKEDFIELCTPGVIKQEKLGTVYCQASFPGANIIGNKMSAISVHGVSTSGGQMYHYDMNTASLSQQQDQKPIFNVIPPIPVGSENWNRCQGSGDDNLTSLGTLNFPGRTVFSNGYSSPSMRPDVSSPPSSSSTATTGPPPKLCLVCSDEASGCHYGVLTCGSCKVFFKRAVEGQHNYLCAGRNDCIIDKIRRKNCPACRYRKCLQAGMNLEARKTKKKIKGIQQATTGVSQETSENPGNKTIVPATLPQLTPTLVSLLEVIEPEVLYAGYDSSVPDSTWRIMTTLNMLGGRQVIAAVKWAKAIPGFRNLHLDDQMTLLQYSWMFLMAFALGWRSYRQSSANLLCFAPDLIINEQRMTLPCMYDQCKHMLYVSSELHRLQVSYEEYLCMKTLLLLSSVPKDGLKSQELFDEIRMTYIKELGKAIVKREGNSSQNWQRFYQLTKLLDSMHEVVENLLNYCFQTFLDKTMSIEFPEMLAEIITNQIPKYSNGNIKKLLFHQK
The target is the same in test [6]. Nature of the test: GR-EFC Redistribution (AID 451; calls by dose curve; also: potency is read from the fitted curve at half-maximal effect). As to conditions: CHO-K1 GR-EFC translocation, beta-gal luminescence, 2 h. In short, it runs like this:
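CHO-K1 cells expressing nuclear EA and GR-ED fragments of b-gal; compounds titrated up to 46 uM final, 2 h at 37 C. GR nuclear translocation read as complemented b-gal luminescence after 1 h RT detection.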

For test [7], the target named is Mitogen-activated protein kinase 10 (Mus musculus) (UniProt Q61831). Nature of the test: JNK3 AlphaScreen Assay (AID 530; active = well fitted curve in either direction with a large enough effect, not every such curve was filed as active;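 also: kinase came from lysate of stimulated human HepG2 cells; signal reports phosphorylation of biotinylated GST-cJun 1-79 at Ser73 with 10 µM ATP; % is scaled to controls: 0 for no effect and ±100 for the full control effect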). In outline: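 Pre-activated (IL-1β/TNFα) JNK3 in HepG2 lysates phosphorylates biotin-GST-cJun(1-79), 10 uM ATP; anti-phospho-cJun(Ser73) AlphaScreen read at room temperature, pH 7.6 Tris buffer. Compounds pre-incubated 15 min as titrations.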
(In general: In Alpha technology, singlet oxygen from a donor bead excites a nearby acceptor bead.)

Test [8] has as its target Cytochrome P450 3A4 (Homo sapiens) (UniProt P08684). Nature of the test: qHTS Assay for Inhibitors and Substrates of Cytochrome P450 3A4 (AID 884). Also: potency is read from the fitted curve at half-maximal effect; nearly all actives have a fitted effect of over 50% in size. In outline:
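20 nM human CYP3A4 with 25 uM Luciferin-PPXE (at KM) in 200 mM KPO4, preincubated 10 min with compound; NADPH regeneration started a 60 min RT reaction. Luciferin detected by luminescence, normalized to 57 uM ketoconazole as full inhibition.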
A general note: In qHTS, concentration-response curves come from the screen itself.

The target is the same in test [9]. Nature of the test: qHTS Assay for Activators of Cytochrome P450 3A4 (AID 885). Also: nearly all actives have a fitted effect of over 65% in size. In outline: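 Quantitative HTS format: compounds preincubated with 20nM human CYP3A4 and Luciferin-PPXE substrate at KM, reaction started by NADPH regeneration, stopped after 60 min, luciferase luminescence read 20 min later.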
The target of test [10] is Cytochrome P450 2D6 (Homo sapiens) (UniProt P10635). Nature of the test: qHTS Assay for Inhibitors and Substrates of Cytochrome P450 2D6 (AID 891). Also: potency is read from the fitted curve at half-maximal effect; nearly all actives have a fitted effect of over 60% in size. In outline: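 Human CYP2D6 (5 nM) with 30 uM Luciferin-ME EGE (at Km) in 100 mM KPO4, compound preincubated 10 min, then NADPH regeneration system for 60 min at room temperature. Luciferin read by luminescence; normalized to 1.43 uM quinidine.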

Test [11] can be described thus: Confirmation and Secondary Assay for Modulators of Hemoglobin Beta Chain Splicing at IVS2 654 locus (AID 910).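 Also: HeLa cells stably carrying EGFP split by mutant beta-globin IVS2-654 intron; % of control where 0% means no effect.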 In short, it runs like this:
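HeLa cells stably expressing EGFP interrupted by β-globin IVS2-654 intron, seeded overnight in Opti-MEM/2% FCS, then treated 2 days at 37 °C. Restored splicing read as total peak GFP intensity per well by laser scanning cytometry (488 nm excitation, 500–520 nm emission); 500 nM antisense PNA as control.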

Test [12] is described as follows: Confirmation and Secondary Assay for Modulators of Hemoglobin Beta Chain Splicing at IVS2 705 locus (AID 930).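 Also: HeLa cells stably expressing the EGFP-705 splicing reporter; GFP fluorescence per well restored by corrected splicing of the IVS2-705 intron in EGFP; % of control where 0% means no effect.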 In outline: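 Read-out: total peak GFP fluorescence per well (488 nm excitation, 500-520 nm emission) by laser-scanning cytometry. Cells: HeLa EGFP-705 splicing reporter, 2 days compound exposure in Optimem/2% FCS.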
Test [13] has as its target Rap guanine nucleotide exchange factor 3 (Homo sapiens) (UniProt O95398). Nature of the test: Confirmatory qHTS for antagonist of cAMP-regulated guanine nucleotide exchange factor 3 (EPAC1) (AID 1645880).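 Also: plate controls were DMSO only for no effect and full effect of the ATA control for full effect; nearly all actives have a fitted effect of over 55% in size.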 In short, it runs like this: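 Nucleotide exchange uses 100 nM EPAC1, 250 nM RAP1B-BODIPY-GDP and 50 uM GDP, with compounds in a concentration-titration series. After 5 min at room temperature, fluorescence (480 nm ex/540 nm em) is read every 5 min for 30 min. Data are normalized to control ATA and DMSO.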

Test [14] shares this target. Nature of the test: Confirmatory qHTS for agonist of cAMP-regulated guanine nucleotide exchange factor 3 (EPAC1) (AID 1645881).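 Also: EPAC1 catalysed release of BODIPY-GDP from Rap1B seen as fluorescence loss; 100% = effect of cAMP agonist control; nearly all actives have a fitted effect of over 75% in size.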
Test [15] deals with Rap guanine nucleotide exchange factor 4 (Homo sapiens) (UniProt Q8WZA2). Nature of the test: Confirmatory qHTS for agonist of cAMP-regulated guanine nucleotide exchange factor 4 (EPAC2) (AID 1645884). Also: % is scaled to controls: 0 for no effect and ±100 for the full control effect; nearly all actives have a fitted effect of over 65% in size.
Test [16] can be described thus: AP1 Signaling Pathway (AID 357; active = well fitted curve in either direction with a large enough effect, not every such curve was filed as active; also: % is scaled to controls: 0 for no effect and ±100 for the full control effect). As to conditions: ME-180 (cervical carcinoma) AP-1-bla reporter, EGF-induced, beta-lactamase ratio, 5 h; at 7.69 µM (top of the series) unless noted. In short, it runs like this: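 AP-1-bla ME-180 cells with beta-lactamase reporter under AP-1 response element, stimulated with EC50 EGF; compounds titrated, 5 hours at 37 degrees Celsius. CCF4 read at 460/530 nm ratio; positive and negative modulators judged by AC50.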

For test [17], the target named is 3',5'-cyclic-AMP phosphodiesterase 4B (Homo sapiens) (UniProt Q07343). Nature of the test: qHTS Assay for Inhibitors of PDE-IV (AID 607; active = well fitted activation curve with a large enough effect in the main read-out, with a control signal flat, not every such curve was filed as active; also: % of control where 0% means no effect). In outline:
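Live HEK293 cells with a modified cyclic nucleotide-gated (CNG) channel report intracellular cAMP via membrane-potential dye fluorescence (ex 535/em 590 nm). Endogenous PDE-IV was targeted. Compounds were tested at up to 22.9 uM final; RO 20-1724 100 uM served as control.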

Test [18] deals with Guanine nucleotide-binding protein G(i) subunit alpha-1 (Homo sapiens) (UniProt P63096). Nature of the test: qHTS Assay for Inhibitors of RGS12 GoLoco Motif Activity (Green Fluorophore) (AID 879).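 Also: 0% = labeled peptide with Gαi1 and full inhibition = labeled peptide alone without protein; negative values mean loss of peptide binding seen as reduced polarization.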 In short, it runs like this: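 Fluorescence polarization assay: 50 nM Gαi1 with 10 nM FITC-labeled RGS12 GoLoco peptide in 10 mM Tris pH 7.5, 150 mM NaCl, 0.1 mM GDP, 0.05% NP40, 10 min at room temperature with compound.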
Guanine nucleotide-binding protein G(i) subunit alpha-1 (Homo sapiens), sequence (P63096 whole entry, looked up): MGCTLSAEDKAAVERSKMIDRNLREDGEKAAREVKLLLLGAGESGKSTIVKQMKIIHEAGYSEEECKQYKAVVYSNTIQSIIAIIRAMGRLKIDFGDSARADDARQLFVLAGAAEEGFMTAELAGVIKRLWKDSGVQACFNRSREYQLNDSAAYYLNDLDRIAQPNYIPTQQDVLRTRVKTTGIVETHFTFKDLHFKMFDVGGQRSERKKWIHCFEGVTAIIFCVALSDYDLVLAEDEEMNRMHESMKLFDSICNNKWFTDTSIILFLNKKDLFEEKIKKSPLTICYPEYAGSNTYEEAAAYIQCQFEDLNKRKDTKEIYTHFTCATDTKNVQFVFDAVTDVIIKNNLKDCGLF

The target in test [19] is Cytochrome P450 2C9 (Homo sapiens) (UniProt P11712). Nature of the test: qHTS Assay for Inhibitors and Substrates of Cytochrome P450 2C9 (AID 883). Also: % is scaled to controls: 0 for no effect and ±100 for the full control effect; nearly all actives have a fitted effect of over 60% in size. In short, it runs like this: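 10nM CYP2C9 + 100uM Luciferin-H (=KM), 25mM KPO4; cpd 10 min 37C; NADPH regen, 60 min 37C; stop/detect with P450 Glo-Buffer 20 min; luminescence. Norm. to 57uM sulphaphenazole as full inhibition.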
Cytochrome P450 2C9 (Homo sapiens), sequence (P11712 whole entry, looked up): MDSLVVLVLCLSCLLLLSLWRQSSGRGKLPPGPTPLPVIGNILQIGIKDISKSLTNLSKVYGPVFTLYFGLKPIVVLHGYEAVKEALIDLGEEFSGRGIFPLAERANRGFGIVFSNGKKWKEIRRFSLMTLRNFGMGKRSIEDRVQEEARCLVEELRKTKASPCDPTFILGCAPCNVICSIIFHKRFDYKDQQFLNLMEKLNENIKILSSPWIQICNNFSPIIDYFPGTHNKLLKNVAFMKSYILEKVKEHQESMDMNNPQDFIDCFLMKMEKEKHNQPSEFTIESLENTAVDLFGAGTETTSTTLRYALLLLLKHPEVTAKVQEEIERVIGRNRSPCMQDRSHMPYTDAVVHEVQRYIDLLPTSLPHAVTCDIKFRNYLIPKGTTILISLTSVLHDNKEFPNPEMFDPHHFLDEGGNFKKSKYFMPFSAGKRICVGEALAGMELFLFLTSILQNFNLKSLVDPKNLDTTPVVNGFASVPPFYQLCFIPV

Test [20] can be described thus: qHTS Assay for Identification of Small Molecule Agonists for Thrombopoietin (TPO) Signaling Pathway (AID 917). Also: % is scaled to controls: 0 for no effect and ±100 for the full control effect. In outline: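 Murine Ba/F3 cells expressing human TPO receptor and GPIIb-promoter luciferase, IL-3-starved overnight, given compound plus TPO at 26 pM (EC50). After 24 h at 37 C, 5% CO2, luminescence read.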
The target of test [21] is Pyruvate kinase (Leishmania mexicana) (UniProt Q27686). Nature of the test: qHTS Validation Assay for Inhibitors of Leishmania Mexicana Pyruvate Kinase (AID 945).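 Also: 0% = DMSO only neutral control wells.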 In short, it runs like this:
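Luminescent ATP detection (PKLight) after a 1 h room-temperature reaction of 0.2 nM LmPYK E451W mutant with 0.5 mM PEP and 0.1 mM ADP at pH 7.2. Activity is normalized to DMSO-only control wells.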

The target in test [22] is Pyruvate kinase PKM (Homo sapiens) (UniProt P14618). Nature of the test: qHTS Assay for Activators of Human Muscle Pyruvate Kinase (AID 954; active = well fitted curve in the direction sought with a large enough effect, not every such curve was filed as active;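 also: 0% = uninhibited enzyme and -100% = no enzyme or full thiadiazolimine inhibition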). In short, it runs like this:
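Enzyme was run at intermediate activity so both inhibitors and activators could be detected. ATP formed from ADP and PEP by 0.1 nM human PKM2 during a 1 h room-temperature incubation was quantified by coupled luciferase luminescence.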

Test [23] deals with Alpha-galactosidase A (Homo sapiens) (UniProt P06280). Nature of the test: Counterscreen for Glucocerebrosidase Inhibitors: qHTS Assay for Human alpha-Galactosidase at pH 4.5 (AID 992). Also: 0% is about no effect. In short, it runs like this: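 Read-out is 4-methylumbelliferone fluorescence (365 nm excitation, 440 nm emission) after a pH 10 NaOH/glycine stop. Reactions held 2 nM enzyme and 80 uM substrate at pH 4.5 for 20 min at room temperature.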
Alpha-galactosidase A (Homo sapiens), sequence (P06280 whole entry, looked up): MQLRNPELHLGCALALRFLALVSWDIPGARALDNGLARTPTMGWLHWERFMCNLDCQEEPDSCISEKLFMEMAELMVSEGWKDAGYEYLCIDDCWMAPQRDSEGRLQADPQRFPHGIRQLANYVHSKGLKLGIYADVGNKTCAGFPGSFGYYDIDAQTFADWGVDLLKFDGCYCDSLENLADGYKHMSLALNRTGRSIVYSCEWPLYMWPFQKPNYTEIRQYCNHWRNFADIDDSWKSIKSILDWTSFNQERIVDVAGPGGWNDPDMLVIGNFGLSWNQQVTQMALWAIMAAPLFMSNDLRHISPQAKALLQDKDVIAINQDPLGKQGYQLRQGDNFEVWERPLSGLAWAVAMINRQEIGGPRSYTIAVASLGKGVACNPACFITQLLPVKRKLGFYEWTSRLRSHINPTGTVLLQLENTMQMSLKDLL

Test [24] addresses alpha-glucosidase (Oryza sativa, rice) (UniProt Q653V4). Nature of the test: Counterscreen for Glucocerebrosidase Inhibitors: qHTS Assay for Rice alpha-Glucosidase at pH 5.0 (AID 997).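 Also: 0% = full activity with enzyme and -100% = basal without enzyme.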 In outline: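 Rice alpha-glucosidase (4 nM final) with 400 uM 4-methylumbelliferyl-alpha-D-glucopyranoside in citrate buffer pH 5.0, 20 min at room temperature, stopped at pH 10; fluorescence 365/440 nm, compounds 0.7 nM–77 uM, AC50 from Hill fits.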

For test [25], the target named is Flap endonuclease 1 (Homo sapiens) (UniProt P39748). Nature of the test: qHTS Assay for the Inhibitors of FEN1: Confirmatory Assay for Cherry-picked Compounds (AID 720498). Also: potency is read from the fitted curve at half-maximal effect; nearly all actives have a fitted effect of over 60% in size. As to conditions: FEN1 flap cleavage, TAMRA/BHQ2 fluorogenic DNA substrate. In short, it runs like this: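 FEN1 at 10 nM was preincubated with compound for 15 min at room temperature, then 50 nM (final) double-flap DNA substrate was added. TAMRA fluorescence released from the BHQ-2-quenched flap was read at 0 and 15 min (ex 525/em 598 nm).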
Flap endonuclease 1 (Homo sapiens), sequence (P39748 whole entry, looked up): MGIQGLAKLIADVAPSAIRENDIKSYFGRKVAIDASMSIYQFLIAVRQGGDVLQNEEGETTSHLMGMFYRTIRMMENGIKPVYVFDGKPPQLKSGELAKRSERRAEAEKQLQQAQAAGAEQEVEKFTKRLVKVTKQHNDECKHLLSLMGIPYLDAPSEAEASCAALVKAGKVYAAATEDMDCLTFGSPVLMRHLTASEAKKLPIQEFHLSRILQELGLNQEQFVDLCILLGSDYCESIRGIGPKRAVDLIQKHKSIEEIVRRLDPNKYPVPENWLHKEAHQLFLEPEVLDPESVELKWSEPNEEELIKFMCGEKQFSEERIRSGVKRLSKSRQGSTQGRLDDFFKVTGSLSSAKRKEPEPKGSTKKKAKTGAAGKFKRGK

Where “and” joins values, the source holds several entries; their conditions need not be identical. Equal entries are not always repeated. Records with an inconclusive call do not appear. Some of the results follow. Calls of active or inactive are those of the source. Unless noted, calls follow the shape of the dose curve; as a rule, active = well fitted curve in the direction sought with a large enough effect; inconclusive = small, poorly fitted or top-dose-only effect, or another doubt; inactive = no such curve, though single readings can be large; an effect the other way counts as inactive or inconclusive.

Cytochrome P450 1A2 (Homo sapiens), sequence (P05177 whole entry, looked up): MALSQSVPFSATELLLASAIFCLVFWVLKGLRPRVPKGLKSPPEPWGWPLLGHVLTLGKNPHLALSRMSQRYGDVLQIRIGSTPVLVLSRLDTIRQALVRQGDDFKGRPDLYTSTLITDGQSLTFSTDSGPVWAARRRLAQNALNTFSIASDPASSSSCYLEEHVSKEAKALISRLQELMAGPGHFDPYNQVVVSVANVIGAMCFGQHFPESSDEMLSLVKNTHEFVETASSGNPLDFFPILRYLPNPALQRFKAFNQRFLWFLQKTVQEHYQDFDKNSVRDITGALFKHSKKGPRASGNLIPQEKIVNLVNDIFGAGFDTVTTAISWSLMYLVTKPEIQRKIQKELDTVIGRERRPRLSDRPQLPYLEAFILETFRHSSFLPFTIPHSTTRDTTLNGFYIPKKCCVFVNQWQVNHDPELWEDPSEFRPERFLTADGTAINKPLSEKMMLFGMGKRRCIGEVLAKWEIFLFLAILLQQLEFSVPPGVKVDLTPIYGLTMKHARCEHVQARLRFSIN
Cytochrome P450 3A4 (Homo sapiens), sequence (P08684 whole entry, looked up): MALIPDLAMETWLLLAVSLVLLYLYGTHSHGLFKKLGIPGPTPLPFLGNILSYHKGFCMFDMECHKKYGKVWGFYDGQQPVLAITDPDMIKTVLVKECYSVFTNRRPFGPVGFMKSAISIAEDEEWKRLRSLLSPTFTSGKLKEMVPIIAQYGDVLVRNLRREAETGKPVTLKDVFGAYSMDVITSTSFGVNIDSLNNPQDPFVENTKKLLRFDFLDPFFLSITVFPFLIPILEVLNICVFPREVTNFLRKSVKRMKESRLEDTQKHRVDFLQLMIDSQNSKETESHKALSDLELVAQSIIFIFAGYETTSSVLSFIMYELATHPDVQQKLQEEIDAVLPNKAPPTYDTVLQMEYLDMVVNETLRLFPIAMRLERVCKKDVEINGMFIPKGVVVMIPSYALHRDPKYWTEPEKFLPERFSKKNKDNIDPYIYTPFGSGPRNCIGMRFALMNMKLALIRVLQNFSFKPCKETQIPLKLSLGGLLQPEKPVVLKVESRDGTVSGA
Rap guanine nucleotide exchange factor 3 (Homo sapiens), sequence (O95398 whole entry, looked up): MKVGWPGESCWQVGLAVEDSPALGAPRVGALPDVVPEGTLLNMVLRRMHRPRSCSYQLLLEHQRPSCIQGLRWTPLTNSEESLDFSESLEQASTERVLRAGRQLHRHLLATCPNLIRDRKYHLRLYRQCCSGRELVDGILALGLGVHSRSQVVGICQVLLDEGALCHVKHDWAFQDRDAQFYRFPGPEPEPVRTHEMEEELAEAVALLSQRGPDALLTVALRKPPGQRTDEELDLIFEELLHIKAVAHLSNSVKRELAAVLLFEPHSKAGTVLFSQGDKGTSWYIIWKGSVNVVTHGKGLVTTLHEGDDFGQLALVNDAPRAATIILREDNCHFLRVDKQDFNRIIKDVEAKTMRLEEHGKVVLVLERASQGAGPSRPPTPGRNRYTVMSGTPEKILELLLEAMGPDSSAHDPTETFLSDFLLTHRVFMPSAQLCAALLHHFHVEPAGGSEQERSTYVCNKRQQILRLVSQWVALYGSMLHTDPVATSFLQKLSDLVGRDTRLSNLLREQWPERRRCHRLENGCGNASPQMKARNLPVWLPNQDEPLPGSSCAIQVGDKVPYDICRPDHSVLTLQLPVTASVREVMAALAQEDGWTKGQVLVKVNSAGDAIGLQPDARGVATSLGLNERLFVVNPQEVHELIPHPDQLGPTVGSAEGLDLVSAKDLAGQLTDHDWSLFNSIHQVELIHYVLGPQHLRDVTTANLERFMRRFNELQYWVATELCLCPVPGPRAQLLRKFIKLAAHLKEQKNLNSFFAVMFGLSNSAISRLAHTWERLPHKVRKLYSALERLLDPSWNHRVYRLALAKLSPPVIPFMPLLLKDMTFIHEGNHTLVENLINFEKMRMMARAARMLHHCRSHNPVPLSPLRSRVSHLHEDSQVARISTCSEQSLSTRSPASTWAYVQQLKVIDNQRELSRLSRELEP
Pyruvate kinase PKM (Homo sapiens), sequence (P14618 whole entry, looked up): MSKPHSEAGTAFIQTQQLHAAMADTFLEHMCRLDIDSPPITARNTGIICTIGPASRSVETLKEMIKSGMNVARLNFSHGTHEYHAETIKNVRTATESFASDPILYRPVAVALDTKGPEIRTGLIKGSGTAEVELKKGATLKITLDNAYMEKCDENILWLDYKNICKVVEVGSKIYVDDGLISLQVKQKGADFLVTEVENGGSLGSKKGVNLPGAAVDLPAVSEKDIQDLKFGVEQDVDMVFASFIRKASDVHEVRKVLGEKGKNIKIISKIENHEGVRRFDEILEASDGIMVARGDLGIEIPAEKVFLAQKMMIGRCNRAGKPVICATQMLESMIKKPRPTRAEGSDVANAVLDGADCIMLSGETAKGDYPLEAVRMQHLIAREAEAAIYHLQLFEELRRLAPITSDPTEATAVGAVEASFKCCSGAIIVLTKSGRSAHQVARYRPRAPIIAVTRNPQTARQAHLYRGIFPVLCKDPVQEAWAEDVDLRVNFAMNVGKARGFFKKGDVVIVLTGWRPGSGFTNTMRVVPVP

Consider `COc1ccccc1CNc1ncnc2ccc(-c3cccnc3)cc12`, for which the Potency in test [1] was > 11.4 µM (inactive); in test [2], 0.316 µM (active); in test [5] it was > 46 µM (inactive); in test [6], > 46 µM (inactive); in [8] it was 2 µM (active); in [10], 5.01 µM (active). For the same molecule, the activity change, negative = inhibition in [3] is 12.3% (inactive). Also, in test [4] (at 7.69 µM (top of the series) unless noted), the activity, negative = inhibition was -17.2% (inactive). Further, the Potency result in test [7], in test [9], in test [11], in test [13], in test [14] and in test [15] was “inactive” each time. Moreover, in test [12], the call was inactive.
As for `Cc1ccccc1[C@@H](OCCN(C)C)c1ccccc1`, the activity change, negative = inhibition in [16] is 26.9% [at 17.2 µM] (inactive). Further, the Potency entry in test [2], in test [7], in test [17], in test [18], in test [19] and in [9] was “inactive” in each case. Further, the results for the activity, negative = inhibition in [4] (at 17.2 µM (top of the series)) and in [4] (at 38 µM (top of the series)) were 5.39% (inactive) and 20.8% (inactive), respectively. Further, the Potency in test [5] was > 46 µM (inactive) and > 20.6 µM (inactive); in test [6] it was > 46 µM (inactive) and > 20.6 µM (inactive). In addition, the molecule was called inactive in test [20], in [21], in test [22], in [23] and in test [24].
As to `CCC1CCCCN1CCCNC(=O)c1cc2c(Cl)nc3ccccc3c2s1` (configuration not stated), in test [25], the Potency was 33.8 µM (active).
